Composite z-score and z-score data for 17 molecules are collected here from PubChem BioAssay.

Active and inactive are the calls of the source. Unless noted, the rule behind the calls is not given here.

The test system of experiment [1] is XIP peptide (Xip251-270) binding. The experiment in a line: small-molecule binders of XIP peptide, primary screen, biochemical, small-molecule microarray, fluorescence 635/667 nm, 0.1 µg/mL protein (AID 1182). The note with it: fluorescent protein binding, 635 nm, higher = more signal, called active from +8 up or from −8 down.
Experiment [2] relates to XIP peptide (Xip251-270). The experiment in a line: small-molecule binders of XIP peptide, primary screen, biochemical, small-molecule microarray, fluorescence 635/667 nm, 0.5 µg/mL protein (AID 1183). The note with it: small-molecule microarray binding, fluorescence 635 nm; higher = more signal.
The nature of experiment [3]: Plasmodium falciparum growth inhibition, primary screen, strain 3D7, DAPI fluorescence, 100 nL (AID 1184).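 Note: parasites grown inside human red blood cells in medium with human serum.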 The note with it: P. falciparum 3D7 growth, 3 d, higher = more signal.
Experiment [4] addresses Homeobox protein Hox-A13 (Mus musculus) (UniProt Q62424). Description: inhibitors of HoxA13-DNA binding, primary screen, biochemical, fluorescence polarization, labeled oligonucleotide (AID 1185). As to conditions: 15 min, higher = more signal, called active from +8 up or from −8 down.
Experiment [5] can be described thus: inhibitors of hydroxyurea-induced Chk1 phosphorylation, primary screen, imaging, HeLa, phospho-Chk1 antibody, percent positive cells (AID 1186). As to conditions: hydroxyurea-induced phospho-Chk1 immunofluorescence imaging, higher = more signal.
Experiment [6] in a line: inhibitors of hydroxyurea-induced Chk1 phosphorylation, primary screen, imaging, HeLa, phospho-Chk1 nuclear intensity (AID 1187). As to conditions: hydroxyurea-induced phospho-Chk1 immunofluorescence imaging, higher = more signal.

Chain of Homeobox protein Hox-A13 (Mus musculus) (Q62424 whole entry, looked up): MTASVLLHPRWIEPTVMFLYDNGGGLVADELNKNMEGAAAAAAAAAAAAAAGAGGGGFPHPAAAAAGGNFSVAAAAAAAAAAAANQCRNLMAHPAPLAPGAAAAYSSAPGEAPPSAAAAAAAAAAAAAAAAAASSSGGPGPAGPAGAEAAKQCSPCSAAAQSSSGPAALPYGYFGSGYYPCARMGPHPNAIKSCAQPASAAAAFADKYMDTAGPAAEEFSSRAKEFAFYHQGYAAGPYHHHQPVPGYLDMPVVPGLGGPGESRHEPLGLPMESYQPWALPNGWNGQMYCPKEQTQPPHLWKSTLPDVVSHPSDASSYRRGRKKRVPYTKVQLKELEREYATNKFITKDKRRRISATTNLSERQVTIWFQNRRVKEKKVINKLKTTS

In the case of `COC(=O)[C@@]1(Cc2ccc(OC)cc2)[C@H]2c3cc(C(=O)N4CCCC4)n(C[C@H](O)CO)c3C[C@H]2CN1C(=O)c1ccccc1`, the composite z-score is 0.883 (inactive) in experiment [1] and -0.197 in experiment [2]. For the same molecule, the z-score was -1.17 in experiment [3], -5.13 (inactive) in experiment [4], 0.0578 (inactive) in experiment [5] and -0.0868 (inactive) in experiment [6].
As to `CCOC(=O)C1=CC[C@@H](c2cccc(Cl)c2)N(S(=O)(=O)c2ccc(C)cc2)[C@H]1c1ccc(C#N)cc1`, the composite z-score in experiment [1] was 0.197 (inactive); in experiment [2] it was 0.73. Also, the z-score in experiment [3] is -2.12; in experiment [4], 1.05 (inactive); in experiment [5], 0.645 (inactive); in experiment [6] it was -0.118 (inactive).
On to `CCOC(=O)C[C@H]1[C@H](OC(=O)c2ccc(C(=O)c3ccccc3)cc2)[C@@H](NC(=O)c2ccc3ccccc3n2)c2cc(OCCCO)ccc2N1C(=O)c1ccc2ccccc2n1`, for which the composite z-score in experiment [1] is 0.545 (inactive); in experiment [2], 0.613. Besides, the z-score in experiment [3] is -2.55; in experiment [4], -2.61 (inactive); in experiment [5], 0.226 (inactive); in experiment [6] it was 0.194 (inactive).
Regarding `COc1cc2c(cc1O)C(c1ccc(CN3CCCC3)cc1)N(Cc1sc3ccccc3c1Cl)CC2` (configuration not stated), the results for the composite z-score in experiment [1] and in experiment [2] were 0.656 (inactive) and 0.879, respectively. Moreover, the z-score in experiment [3] is -1.58; in experiment [4], -5.24 (inactive); in experiment [5] it was 0.356 (inactive); in experiment [6] it was 0.653 (inactive).
Turning to `CCCCCCCCCCC(O)C1C=CC2C(=O)N(c3ccccc3)C(=O)C2N1Nc1ccc([N+](=O)[O-])cc1` (configuration not stated), the composite z-score in experiment [1] was 0.812 (inactive); in experiment [2] it was 0.801. Also, the z-score in experiment [3] was -0.338; in experiment [4], -2.71 (inactive); in experiment [5], 0.346 (inactive); in experiment [6] it was -0.444 (inactive).
With `O=C(CS)NCCCCCNC(=O)[C@H]1C[C@H]2C(=O)N[C@@H](Cc3ccccc3)C(=O)N2[C@H]1c1cccc(OCCO)c1`, the figures for the composite z-score in experiment [1] and in experiment [2] were 0.296 (inactive) and 0.812, respectively. In addition, the z-score in experiment [3] was 0.0332; in experiment [4], -2.76 (inactive); in experiment [5] it was 0.0034 (inactive); in experiment [6], 0.483 (inactive).
With `O=C1C2C=CC(C(O)c3cccc4ccccc34)N(n3cnnc3)C2C(=O)N1Cc1ccccc1` (configuration not stated), the composite z-score in experiment [1] was -0.0195 (inactive); in experiment [2], -0.633. The z-score in experiment [3] was -0.206; in experiment [4], -1.86 (inactive); in experiment [5], 0.993 (inactive); in experiment [6] it was -0.055 (inactive).
For `[N-]=[N+]=NCc1ccccc1[C@H]1OC(c2ccc(OCCCO)cc2)=N[C@@]1(Cc1ccccc1)C(=O)NCC(O)CO` (some centres not stated), the values for the composite z-score in experiment [1] and in experiment [2] were 0.701 (inactive) and 0.306, respectively. The z-score in experiment [3] was -2.48; in experiment [4] it was -3.47 (inactive); in experiment [5], 0.105 (inactive); in experiment [6], 0.231 (inactive).
`CCCNC(=O)[C@@]1(C)c2ccccc2C(=O)N(Cc2cc(C(F)(F)F)cc(C(F)(F)F)c2)[C@H]1c1ccc(CO)cc1`: the values for the composite z-score in experiment [1] and in experiment [2] were 0.977 (inactive) and 0.665, respectively. Moreover, the z-score in experiment [3] was -1.63; in experiment [4], -4.26 (inactive); in experiment [5], -0.0596 (inactive); in experiment [6], -0.0865 (inactive).
With `COc1ccc(CCNC(=O)[C@@]2(C)c3ccccc3C(=O)N(Cc3ccccc3)[C@H]2c2ccc(CO)cc2)cc1`, the composite z-score is 1.12 (inactive) in experiment [1] and 0.859 in experiment [2]. Moreover, the z-score was -1.93 in experiment [3], -4.95 (inactive) in experiment [4], -0.281 (inactive) in experiment [5] and -0.173 (inactive) in experiment [6].
As to `Cc1cccc(/C=C/C=O)c1`, the composite z-score is 0.43 (inactive) in experiment [1] and 0.838 in experiment [2]. For the same molecule, the z-score was 0.787 in experiment [3], -1.05 (inactive) in experiment [4], 0.381 (inactive) in experiment [5] and 0.412 (inactive) in experiment [6].
For the molecule `COCCOC(=O)N1C(=O)[C@@]2(c3cc(C#CC4=CCCCC4)ccc31)[C@H](c1ccc(OCCO)cc1)N1[C@H](c3ccccc3)[C@H](c3ccccc3)OC(=O)[C@H]1[C@@H]2C(=O)Nc1nc2ccccc2s1`, the figures for the composite z-score in experiment [1] and in experiment [2] were -0.166 (inactive) and 0.622, respectively. Further, the z-score was -1.29 in experiment [3], 3.94 (inactive) in experiment [4], -0.446 (inactive) in experiment [5] and -1.1 (inactive) in experiment [6].
Take `C=CCOC(=O)[C@H]1[C@@H]2C(=O)O[C@@H](c3ccccc3)[C@@H](c3ccccc3)N2[C@@H](c2ccc(OCCOC(=O)[C@H]3C[C@H]4C(=O)N[C@@H](CCCC[N+](C)(C)C)C(=O)N4[C@H]3c3ccc(O)cc3)cc2)[C@]12C(=O)Nc1ccccc12`: the results for the composite z-score in experiment [1] and in experiment [2] were -0.436 (inactive) and 0.487, respectively. For the same molecule, the z-score is 1.04 in experiment [3], 6.97 (inactive) in experiment [4], -0.179 (inactive) in experiment [5] and -0.219 (inactive) in experiment [6].
Consider `COCCOC(=O)N1C(=O)[C@@]2(c3cc(C#CCCO)ccc31)[C@H](c1ccc(O)cc1)N1[C@H](c3ccccc3)[C@H](c3ccccc3)OC(=O)[C@H]1[C@@H]2C(=O)N1CCCCCCC1`, for which the composite z-score in experiment [1] was 0.449 (inactive); in experiment [2], 0.723. Also, the z-score was -0.0358 in experiment [3], -1.14 (inactive) in experiment [4], -0.0035 (inactive) in experiment [5] and -0.334 (inactive) in experiment [6].
With `O=c1cccc(-c2cccc3ccccc23)o1`, the composite z-score was -0.738 (inactive) in experiment [1] and 0.454 in experiment [2]. Moreover, the z-score in experiment [3] was -0.796; in experiment [4] it was -1.69 (inactive); in experiment [5], -0.715 (inactive); in experiment [6] it was -1.06 (inactive).
Take `COCCn1c(C(=O)N2CCCC2)cc2c1C[C@H]1CN(C(=O)c3ccccc3)[C@@](Cc3ccc(OC)cc3)(C(=O)OC)[C@@H]21`: the composite z-score in experiment [1] was 0.541 (inactive); in experiment [2], 0.603. For the same molecule, the z-score in experiment [3] was -1.55; in experiment [4], -4.97 (inactive); in experiment [5], -0.598 (inactive); in experiment [6], -0.634 (inactive).
Consider `COCCn1c(C(=O)N(C)C)cc2c1C[C@H]1CN(C(=O)c3ccccc3)[C@@](Cc3ccc(F)cc3)(C(=O)OC)[C@@H]21`, for which the composite z-score in experiment [1] was 0.112 (inactive); in experiment [2] it was 0.0743. For the same molecule, the z-score in experiment [3] is -0.292; in experiment [4] it was -4.93 (inactive); in experiment [5] it was 0.562 (inactive); in experiment [6], 0.478 (inactive).
